# RORg inh: blocks mouse ROR gamma transcriptional activity; P51450; Drosophila S2 Gal4-RORgamma UAS-luciferase reporter, 20 h; Potency, µM (highest dose often 53.6 µM), for the others: at the top dose activity change, negative = inhibition, most hits filed as inhibitors; 5.4% of 310,000 active; AID 2551; also: % is scaled to controls: 0 for no effect and ±100 for the full control effect; nearly all actives have a fitted effect of over 60% in size
#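 ROR gamma transcriptional activity was tracked as Gal4-UAS luciferase output in stably transfected Drosophila Schneider cells, with compound added 1 hr before 700 uM copper sulfate induction and a 20 hr ambient-temperature incubation.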
# GLP-1R inv ag: GLP-1 receptor (human) inverse agonism | Potency, µM (top dose mostly 38.3 µM), for the others: top-dose activity change, negative = inhibition, actives largely listed as inhibitors | 1.6% of 410,000 active | P43220 | AID 624417 | HEK293 GLP-1R CRE-luciferase, luminescence, 24 h; GLP-1R form is constitutively active; also: % is scaled to controls: 0 for no effect and ±100 for the full control effect; nearly all actives have a fitted effect of over 55% in size
# Target sequence (P43220 whole entry, looked up): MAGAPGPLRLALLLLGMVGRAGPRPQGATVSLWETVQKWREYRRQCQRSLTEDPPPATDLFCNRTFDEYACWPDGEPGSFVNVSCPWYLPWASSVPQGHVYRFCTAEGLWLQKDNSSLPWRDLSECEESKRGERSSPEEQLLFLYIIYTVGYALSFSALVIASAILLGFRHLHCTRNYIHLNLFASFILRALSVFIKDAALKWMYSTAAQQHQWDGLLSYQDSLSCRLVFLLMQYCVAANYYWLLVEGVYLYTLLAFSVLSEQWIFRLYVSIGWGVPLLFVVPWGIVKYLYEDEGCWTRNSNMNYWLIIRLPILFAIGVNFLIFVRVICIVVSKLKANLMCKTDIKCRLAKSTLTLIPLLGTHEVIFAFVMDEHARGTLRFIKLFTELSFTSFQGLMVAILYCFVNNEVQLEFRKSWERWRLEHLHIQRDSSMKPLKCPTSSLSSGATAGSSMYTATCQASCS
#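 Using stably transfected HEK293 (constitutively active GLP-1R, cAMP-luciferase reporter), compounds were incubated 24 hr and luciferase measured by luminescence.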
# HEK293 tox: cytotoxic in the GLP-1 receptor inverse agonist counter-screen; AID 624418; Potency, µM (series often up to 38.3 µM), without a hit: at the highest dose activity change, negative = inhibition, usual class: inhibitors; HEK293 cAMP-luciferase reporter cells, luminescence, 24 h; 0.13% of 410,000 active;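 also: loss of luciferase light is scored as toxicity; % is scaled to controls: 0 for no effect and ±100 for the full control effect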
#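 MLSMR compounds, 24 hr on cells at 37 deg C/5% CO2; luminescence after luciferase reagent (12 min RT). Inhibition counted as the undesired cytotoxic outcome.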
# GLP1R ag: activates the human GLP-1 receptor; P43220; HEK293 GLP-1R CRE-luciferase, luminescence, 4-6 h; cells express a hypersensitive GLP-1R form; Potency, µM (titrated, usually from 45.6 µM), for the others: at the highest dose activation, hits mostly activators; 0.007% of 380,000 active; also: % of control where 0% means no effect
# Gal4-VP16 FLuc: inhibits Gal4-VP16 luciferase reporter, ROR gamma counter-screen; Drosophila S2 Gal4-VP16 UAS-luciferase, luminescence, 20 h; Potency, µM (series often up to 53.6 µM), for inactives: at the top dose activity, negative = inhibition, most hits filed as inhibitors; 3.5% of 310,000 active;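 also: Gal4-VP16 expression switched on by copper sulfate through the metallothionein promoter; % is scaled to controls: 0 for no effect and ±100 for the full control effect; nearly all actives have a fitted effect of over 50% in size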
# * = called active by the depositor; ? = inconclusive; · = not tested or not shown; ! = not confirmed by another sample; [ ] = dose if it differs, or a comment. Hits are enriched below; roughly 5.9% of the tested compounds scored in any of these assays. Calls follow the shape of the dose curve; as a rule, active = well fitted curve in the direction sought with a large enough effect; inconclusive = small, poorly fitted or top-dose-only effect, or another doubt; inactive = no such curve, though single readings can be large; an effect the other way counts as inactive or inconclusive. Potency is read from the fitted curve at half-maximal effect.
SMILES,RORg inh,GLP-1R inv ag,HEK293 tox,GLP1R ag,Gal4-VP16 FLuc
CCN(CC)S(=O)(=O)c1ccc(C(=O)NNc2nc(-c3ccccc3)c3cc(Br)ccc3n2)cc1,20µM*,?,-26.2%,-2.8%,?
COc1ccc(C(=O)N2CCC3(CC2)CN(Cc2ccc(C#N)cc2)C3)cc1,-2.2%,·,·,·,0.5%
O=C(CSc1nc2ccc(Cl)cc2[nH]1)NC1CCCc2ccccc21 (stereo unspecified),2.3%,8.91µM*,-17.9%,16.1%,-3.6%
O=C(NC(=S)N1CCc2ccccc21)c1ccccc1Cl,0.447µM*,7.1%,?,0.5%,1µM*
COc1ccc(OCC(O)Cn2c(=N)n(CCN3CCCCC3)c3ccccc32)cc1 (stereo unspecified),3.5%,10µM*!,?,3.9%,-2.2%
CNC(=O)NC(=S)NC(=O)c1cccc(Cl)c1,14.1µM*,1.0%,-5.3%,0.0%,9.1%[10 µM]
O=C(CSc1ccc2ccccc2n1)N/N=C/c1ccccc1O,1.41µM*,-38.6%,-62.9%,12.4%,3.16µM*
COc1cc2nc(NCc3ccccc3)n3nc(-c4ccccc4)nc3c2cc1OC,·,-5.2%,-4.8%,·,·
COc1ccc(C2CC23N=C(c2ccccc2)OC3=O)cc1 (stereo unspecified),22.0%,16.6%,16.8%,-5.0%,5.0%
C=C(C)CNC(=S)NNC(=O)CCn1c2ccccc2c2ccccc21,7.08µM*,?,?,9.2%,?
Nc1nc2c(ncn2[C@H]2C[C@H](O)[C@@H](CO)O2)c(=O)[nH]1,·,3.4%,2.2%,5.6%,·
COc1cc(NS(=O)(=O)c2ccc([N+](=O)[O-])cc2)c2ncccc2c1,0.891µM*,·,·,·,0.891µM*
COc1ccccc1-c1cc(C(F)(F)F)nc(S(=O)(=O)CCCC(=O)N2CCOCC2)n1,5.62µM*,?,?,-30.6%,7.08µM*
CCC(C)NC(=O)CSc1nc2c(sc3ccccc32)c(=O)n1CCc1ccccc1 (stereo unspecified),·,22.4%,-1.2%,0.9%,·
S=C(NCc1ccco1)Nc1ccc(Oc2ccccc2)cc1,6.31µM*,?,?,9.3%,?
N[C@@H](CSS(=O)(=O)O)C(=O)O,-7.0%,·,·,·,-0.7%
Cc1ccc(-c2n[nH]c(=S)n2/N=C/c2sccc2C)cc1,?,11.3%,-12.5%,8.3%,-2.4%
O=C(CSc1ccccn1)N/N=C/c1cc([N+](=O)[O-])ccc1O,2µM*,?,-19.8%,-6.5%,7.08µM*
COc1ccc(OC)c(C2=Nn3c(nnc3-c3cccc(OC)c3OC)SC2)c1,-1.1%,·,·,·,0.3%
CC1CCCN(CC(O)COCC2COc3ccccc3O2)C1 (stereo unspecified),?,-14.0%,-4.4%,-7.9%,-9.7%
CC(C)NS(=O)(=O)c1ccc(NC(=S)NC(=O)c2ccc(-c3ccccc3)cc2)cc1,7.08µM*,2.5%,-2.0%,0.9%,?
CCOC(=O)c1ccc(Nc2nc(-c3cccnc3)nc3ccccc23)cc1,-33.9%,8.91µM*,-8.5%,4.4%,?
CCNc1ncc2nc(-c3cccs3)c(=O)n(Cc3ccc(F)cc3)c2n1,4.5%,·,·,·,-6.9%
COc1ncc2nc(-c3cc(F)cc(F)c3)c(=O)n(CCc3ccccc3)c2n1,-4.3%,·,·,·,-9.1%
CC(=O)C1=C(O)C(=O)N(Cc2cccnc2)C1c1ccc(C(C)C)cc1 (stereo unspecified),1.2%,9.0%,-22.0%,-4.7%,?
SMILES,RORg inh,GLP-1R inv ag,HEK293 tox,GLP1R ag,Gal4-VP16 FLuc
Cc1ccc(C(=O)Nc2ccc(Cl)cn2)cc1,-22.0%,?,-21.3%,-6.8%,?
CCc1nnc(NC(=O)c2nc(S(=O)(=O)Cc3cccc(C)c3)ncc2Cl)s1,12.6µM*,?,?,-5.5%,7.94µM*
O=C(CSc1nnc(CNC(=O)c2ccccc2F)n1-c1ccccc1)Nc1ccccc1F,·,-8.2%,-4.6%,·,·
O=C(CN1C(=O)c2cccnc2Sc2ccccc21)Nc1cc(F)ccc1F,·,1.5%,-6.8%,·,·
S=C(Nc1ccccc1Cl)N1CCN(Cc2ccccc2)CC1,?,?,4.0%,1.8%,6.1%
O=[N+]([O-])c1ccc(S(=O)(=O)Nc2nc3ccccc3nc2Nc2ccccc2)cc1,8.91µM*,50.2%,12.6%,0.9%,?
CCOc1cccc(C(=O)NC(=S)Nc2ccc3c(c2)OCCO3)c1,7.94µM*,-9.3%,-6.8%,1.9%,1.2%
CCN(C(=O)CSc1nc(-c2ccc(C(C)C)cc2)no1)c1cccc(C)c1,·,?,-4.1%,·,·
Cc1ccc(C(=O)N2CCN(c3cccc(Cl)c3)CC2)cc1-n1c(C)nc2cccnc21,·,0.0%,-7.2%,·,·
Cc1ccc(SCCCCN2CCNCC2)cc1,18.2%,2.82µM*,1.4%,-2.9%,5.1%
CCc1nnc(SCc2cccc(F)c2)c2cc3sc(C)cc3n12,·,?,3.6%,·,·
Cc1cc(C)c2nc(C)cc(Nc3ccc(C(=O)N(C)C)cc3)c2c1,2.3%,?,-24.9%,9.9%,-7.0%
Cc1ccc(CN2c3ccccc3S(=O)(=O)c3ccccc32)cc1,·,?,16.8%,·,·
CCc1ccc(NC(=S)NC2CC3CCCC(C2)N3Cc2cccs2)cc1 (stereo unspecified),2µM*,?,?,-0.9%,12.6µM*
COc1cc(OC)cc(-c2cc3nc(C)c(CCC(=O)O)c(C)n3n2)c1,0.708µM*,10.8%,-17.0%,5.9%,2.82µM*
CNC(=S)NNC(=O)c1ccc(=O)n(Cc2ccc(Cl)cc2Cl)c1,12.6µM*,1.5%,-10.1%,12.6%,?
CCCCCCN1C[C@H](n2cc(-c3ccc(F)cc3)nn2)[C@@H](O)C[C@@H]1c1ccc(OC)cc1,·,-31.2%,4.0%,-4.9%,·
Cc1cc(C(=O)NCc2cc(F)cc3c2OCOC3)nn1C,-16.2%,23.8%,-1.7%,12.2%,5.8%
CC(C)c1ccccc1NC(=S)NC1CCN(Cc2ccccc2)CC1,14.1µM*,?,?,-0.2%,15.8µM*
COc1ccc(N2CCN(C(=O)Cn3cnc4sc(C)c(S(=O)(=O)N5CCC(C)CC5)c4c3=O)CC2)cc1,·,1.0%,-10.8%,·,·
O=C(/C=C/NNC(=O)c1ccc(Cl)cc1)c1ccccc1,11.2µM*,?,?,-9.7%,?
COc1cc(NC(=S)NCCCN2CCOCC2)c(OC)cc1Cl,-22.7%,13.2%,0.3%,12.4%,4.7%
O=C(Nc1nc2ccc(F)cc2s1)c1nc(S(=O)(=O)Cc2ccccc2F)ncc1Cl,·,-29.9%,-23.9%,·,·
COc1ccc(N2CCN(c3ncnc4onc(C)c34)CC2)cc1,·,?,-5.3%,·,·
CCOc1ccc(C(=O)/C=C/c2ccc(SC)cc2)cc1,?,0.0%,2.0%,-3.1%,1.8%
O=[N+]([O-])c1ccc(O)c(/C=N/Nc2ccc(Cl)nn2)c1,1µM*,-89.7%,-67.0%,1.6%,1.41µM*

# Assay outcomes deposited in PubChem by National Center for Advancing Translational Sciences (NCATS).
